# Over roughly 35,000 sequences, “fluorescence intensity (a.u.)” has its median near 10,000; the highest 2% begin near 52,000. The full list was thinned out, with the highest values kept by preference.
# Target: T1, OsWOX13 (Oryza sativa, UniProt Q5QMM3 1-267)
# T1 sequence: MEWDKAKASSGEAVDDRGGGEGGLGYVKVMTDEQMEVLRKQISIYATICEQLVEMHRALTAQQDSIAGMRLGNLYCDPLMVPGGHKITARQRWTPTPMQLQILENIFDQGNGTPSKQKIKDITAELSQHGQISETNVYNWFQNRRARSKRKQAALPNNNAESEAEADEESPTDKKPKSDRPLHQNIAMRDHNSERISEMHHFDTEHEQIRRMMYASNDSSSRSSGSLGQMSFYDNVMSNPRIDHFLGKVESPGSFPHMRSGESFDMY
# Assay: protein-binding microarray (RPBM); PBS, 2% BSA, 51.3 ng/ul salmon testes DNA, 50 uM zinc acetate, 200 nM TF, 25 C, 1 h; high values mean tight binding
# Conditions: protein: recombinant; tags: N-terminal polyhistidine and DsRed monomer fusion (pET32a); label: CyDye5-dUTP incorporated in the synthesized complementary strand; 3' TTTTT single-stranded linker to array surface; dsDNA, one strand shown
# Procedure, shortened: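 Per-feature fluorescence intensity (arbitrary units), read on an Axon 4000B scanner, is the binding signal. Transcription factors carrying an N-terminal polyhistidine tag and DsRed fusion were expressed in E. coli BL21-CodonPlus and purified on Ni–NTA. A custom Agilent array, made double-stranded by primer extension with Cy5-dUTP and blocked with 2% BSA, was incubated with 200 nM protein in PBS, 2% BSA, salmon testes DNA and 50 µM zinc acetate at 25 °C for 1 h and then washed.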
row,Sequence,binding signal
1,GGGTGTGTAAGGGTAGGTGGAGGGGTGGGTGATGCGAGATCGGAGTCACCTAGTGCAG,4470 fluorescence intensity (a.u.)
2,TGATGATTTGATTTGATTTGATTCAATCTCCAAATCGATCCGGAGTCACCTAGTGCAG,65100 fluorescence intensity (a.u.)
3,TACAAATTGATTGGCTATAGGTCAAATAGTGGATCCTAGACGGAGTCACCTAGTGCAG,56000 fluorescence intensity (a.u.)
4,TAATGGTTTTCAGACAAATGGATAATTAAGCTGATAGCGACGGAGTCACCTAGTGCAG,65400 fluorescence intensity (a.u.)
5,ACTGAACAAATTGAGCATGGTGTATATGTCACATTTTCTACGGAGTCACCTAGTGCAG,6220 fluorescence intensity (a.u.)
6,TAGGCCCACTAATTAGGCCCATCCAACACGCCGTCCGACGCGGAGTCACCTAGTGCAG,4020 fluorescence intensity (a.u.)
7,CAATACATAACAGACAAATTATCAAAATAGATTAAAGTTTCGGAGTCACCTAGTGCAG,4710 fluorescence intensity (a.u.)
8,ATGATTAGAGAGAATGGGTTTAGTTATTTGTTGATCCACACGGAGTCACCTAGTGCAG,29400 fluorescence intensity (a.u.)
9,CTAGCCACTTGGTATAATTGACTGAGTCTTGATAAAGCTTCGGAGTCACCTAGTGCAG,7350 fluorescence intensity (a.u.)
10,TATGATTATCACAAGTAATATATAAATTATTAGTCAAGTTCGGAGTCACCTAGTGCAG,33600 fluorescence intensity (a.u.)
11,CTTAAAACAAATGATTGTTTACGTTCCGTCAATCATGCCCCGGAGTCACCTAGTGCAG,21200 fluorescence intensity (a.u.)
12,CCAATGATTGATCGATTTCTCTCCATACGCCGTGTGCCAACGGAGTCACCTAGTGCAG,59700 fluorescence intensity (a.u.)
13,TCATTTCTCCAATCATAGGAGCTGGCGCATTGATCGATCACGGAGTCACCTAGTGCAG,6160 fluorescence intensity (a.u.)
14,ATAATTATTATGTCTGGTAGGATAGGATTTAGATGGTAAGCGGAGTCACCTAGTGCAG,5670 fluorescence intensity (a.u.)
15,GATAACTGGTGTGGAGGCTGCGGCGTGGGTGGTAAAGCACCGGAGTCACCTAGTGCAG,3220 fluorescence intensity (a.u.)
16,CAATCATTGATTGTTACTTTGTTAGTAATTGGTTAGTATACGGAGTCACCTAGTGCAG,30100 fluorescence intensity (a.u.)
17,GATAATGGCCCTTAAATTGATTGCAACTCACGGTGATACACGGAGTCACCTAGTGCAG,44800 fluorescence intensity (a.u.)
18,TTAATTGTTTTATCCTATTAATTGGTAGAAGCGGTATTTTCGGAGTCACCTAGTGCAG,26700 fluorescence intensity (a.u.)
19,TTTCAGCACATCATTCCAATTTCAATCATATTTCCAAACTCGGAGTCACCTAGTGCAG,4200 fluorescence intensity (a.u.)
20,TTGAGTCTAATTAGTCCATGATTAGCCATAAGTGCTACAGCGGAGTCACCTAGTGCAG,30600 fluorescence intensity (a.u.)
21,ATTAACCATAACCTAATTTGGATAAGCCGACATGGATCGGCGGAGTCACCTAGTGCAG,8230 fluorescence intensity (a.u.)

row,Sequence,binding signal
1,ATAAAATAAATGATAATTACATAAATTTCTTTAAATAAGACGGAGTCACCTAGTGCAG,10900 fluorescence intensity (a.u.)
2,CCTGATTTCTAAAGAAAGCCGTCCGGTTTTAACTGAGTCTCGGAGTCACCTAGTGCAG,10100 fluorescence intensity (a.u.)
3,TTACTCGTCAATCCACCGATTACAGCTATCTCAAACGGAGCGGAGTCACCTAGTGCAG,8630 fluorescence intensity (a.u.)
4,TTCCGGTGATTAGTCAACTGCCACGACCAGATTAATCTACCGGAGTCACCTAGTGCAG,20300 fluorescence intensity (a.u.)
5,GAAATAATTGATTGAATCCTATTCTATCCTCTAAAATTCCCGGAGTCACCTAGTGCAG,30900 fluorescence intensity (a.u.)
6,AATAAGGGACTTAATTAGTCTAGGTTAAACTGGATGTTGCCGGAGTCACCTAGTGCAG,4640 fluorescence intensity (a.u.)
7,CATTATTGATTGATTGATTCGCAGATTCGCCGCTGCCACCCGGAGTCACCTAGTGCAG,57200 fluorescence intensity (a.u.)
8,AGTTTTACAATAAATTTACTGTTATAAATATACATTTAACCGGAGTCACCTAGTGCAG,6140 fluorescence intensity (a.u.)
9,TTTTCTTTCTTGATTGGGAAGGAAATTGGTGGTTAATCTCCGGAGTCACCTAGTGCAG,23700 fluorescence intensity (a.u.)
10,GATAATTGAGGGATTATTTTATGGATATACTAGATCTGCACGGAGTCACCTAGTGCAG,52400 fluorescence intensity (a.u.)
11,GTAAATTGTTTACTATCGAATGTACATGCTATATATATTGCGGAGTCACCTAGTGCAG,20400 fluorescence intensity (a.u.)
12,GGCTGACGTCTAAATAAATTTTGAGTAAATTACATTAGCGCGGAGTCACCTAGTGCAG,15600 fluorescence intensity (a.u.)
13,CTCCAATTCATCTATAATCAATCTAATAGCCAATTCATACCGGAGTCACCTAGTGCAG,5900 fluorescence intensity (a.u.)
14,GATGAACATTGATTTGCTCGGATCTTGGATGCTGTTTGTGCGGAGTCACCTAGTGCAG,20800 fluorescence intensity (a.u.)
15,TTCGAAAATTACCTGTAACCTTCCATCCATCACACACACACGGAGTCACCTAGTGCAG,3500 fluorescence intensity (a.u.)
16,ATCCTTTTCTCCTTTTCTCGCAAAATCTCCAAAACCGCTTCGGAGTCACCTAGTGCAG,65500 fluorescence intensity (a.u.)
17,CGTCCGTCATTGATTATGCCAGATCATAGCTGTACGTCGTCGGAGTCACCTAGTGCAG,21300 fluorescence intensity (a.u.)
18,TTGATTAATTTGACGTCGATGCTACTAATAGTTAACCTTCCGGAGTCACCTAGTGCAG,54200 fluorescence intensity (a.u.)
19,CTACAAAATTAAGCTGATAGCAACATCATTCACACATGGACGGAGTCACCTAGTGCAG,4120 fluorescence intensity (a.u.)
20,CCGCACTCTATTATTGTATTGATTAGCTTGTGTCATTCGCCGGAGTCACCTAGTGCAG,20500 fluorescence intensity (a.u.)
21,CATTAATTAGATTGAGACAGTACTGAGATGATTGCCGCCCCGGAGTCACCTAGTGCAG,65200 fluorescence intensity (a.u.)
